The text below walks through data of PubChem BioAssay.

The first assay has as its target PEG-3 (UniProt Q6IN02). Kind of assay: inhibition of PEG-3 promoter-driven reporter – cell-based, HeLa, luciferase, CREF/GAPDH counter-screen panel, dose response (AID 624167). The following applies: CREF/GAPDH counter-screens; HeLa PEG-Prom luciferase reporter, overnight, run 1, dose range 1, at 100 µM (top of the series) unless noted. Background: Counterscreens check selectivity or assay interference.
Turning to `O=C(N/N=C/c1sc(N2CCOCC2)nc1-c1ccccc1)c1cccc(S(=O)(=O)N2CCCC2)c1`, the inhibition came to 63.5%.

As for `Cc1nc(-c2ccc(NC(=O)c3ccco3)cc2)cs1`, the inhibition turned out to be 98.9%.

For `O=C(c1ccco1)N1CCN(C(c2ccccc2Cl)c2nnnn2Cc2cccs2)CC1` (stereo not given), the inhibition worked out at 63%.

Turning to `COc1ccc(/C=C2\SC(=S)N(CCCC(=O)NNC(=O)c3ccccc3O)C2=O)cc1`, the inhibition came to 89.6%.

`Cc1ccc(C(C[N+](=O)[O-])Sc2ccc(N)cc2)cc1` (stereo not given): the inhibition amounted to 98.7%.

Take `O=C(OCC(F)(F)F)c1cccc(COc2ccc3ccccc3c2)c1`: the inhibition was determined as 96.5%.

Turning to `O=C(O)c1ccc(N/N=C/c2ccc3c(c2)OCO3)cc1`, the inhibition was 98%.

Consider `Cc1cc(C)c2c(N)c(C(=O)Nc3ncc(C)s3)sc2n1`, for which the inhibition was 90.9%.

Consider `Cc1cccc(C)c1NC(=O)c1nc(S(=O)(=O)Cc2ccccc2)ncc1Cl`, for which the inhibition is 102%.

For the molecule `COc1ccc(-n2cc(-c3ccccc3)c3c(N4CCOCC4)ncnc32)cc1`, the inhibition stood at 94.2%.

Regarding `CCCCC(=O)NC(c1ccccc1OC)c1ccc2cccnc2c1O` (stereo not given), the inhibition was found to be 67.7%.

`Cc1cc(N2CCN(C)CC2)ccc1NC(=O)c1c2c(nc3ccccc13)CCN(Cc1ccccc1)C2`: the inhibition amounted to 101%.

On to `Cc1cc(C)c(C)c(S(=O)(=O)N2CCN(C(=O)c3cc(=O)[nH]c4ccccc34)CC2)c1C`, for which the inhibition was 82.1%.

For the molecule `CCCCCN1C=CC(=C2C(=O)c3ccccc3C2=O)C=C1`, the inhibition came out at 102%.

In the case of `CCCCCCCn1c(=N)n(CC(=O)c2ccco2)c2ccccc21`, the inhibition was 102%.

`O=c1oc2ccccc2cc1-c1cn2ccccc2n1`: the inhibition amounted to 92.7%.

In the case of `O=C(COc1ccc(Cl)cc1Cl)Nc1ccccn1`, the inhibition worked out at 94%.

Turning to `Cc1cc(NC(c2cccnc2)c2ccc3cccnc3c2O)no1` (stereo not given), the inhibition worked out at 63.9%.

`CS(=O)(=O)c1ccc(-c2sc3ccccc3c2C#CCCO)cc1`: the inhibition was determined as 96%.

Regarding `COc1cccc(-c2sc3ccccc3c2-c2ccc(OCCN(C)C)cc2)c1`, the inhibition was 99.6%.

Take `CCCSc1ccc2nc(-c3ccccc3)cn2c1`: the inhibition was found to be 98.4%.

As to `CC(=O)NC(c1ccc(N(C)C)cc1)c1cc(Cl)c2cccnc2c1O` (stereo not given), the inhibition turned out to be 76.1%.

For the molecule `Cc1ccc(NC(=S)NC(=O)c2ccc(F)cc2)cc1S(=O)(=O)Nc1ccccc1Cl`, the inhibition amounted to 70.7%.

With `CCCOc1ccc2cc(-c3ccccn3)c(=O)oc2c1`, the inhibition was determined as 93.5%.

`CCC(c1ccc(O)c(O)c1)C(CC)c1ccc(O)c(O)c1` (stereo not given): the inhibition was found to be 102%.

As to `O=[N+]([O-])c1ccc(S(=O)(=O)c2ccccc2)nc1`, the inhibition worked out at 99.3%.

Take `O=C(Nc1ccccc1C(=O)Nc1nnc(C(F)(F)F)s1)c1ccccc1`: the inhibition worked out at 93%.

As to `S=C(NN=C(c1ccccc1)c1ccccn1)N(Cc1ccccn1)Cc1ccccn1`, the inhibition was determined as 102%.

Turning to `O=C(NCCc1ccccc1)c1ccc2c(c1)OCO2`, the inhibition was 86.2%.

In the case of `CCC(=O)NC(c1cccs1)c1cc(Cl)c2cccnc2c1O` (stereo not given), the inhibition came to 100%.

Turning to `CN[C@H]1C[C@H]2c3[nH]c4ccc(-c5ccc(OC)cc5)cc4c3CCN2C(=O)[C@H]1[C@H](C)O`, the inhibition was found to be 102%.

For `Brc1ccc(N=Nc2ccc3ccccc3n2)cc1`, the inhibition was found to be 93.5%.

In the case of `CN1CCC2(CC1)N=C(c1ccc(F)cc1)C(=S)N2C(=O)c1ccc(C(C)(C)C)cc1`, the inhibition worked out at 102%.

For the molecule `CN(C)c1ccc(/C=C2\SC(=O)N(CCc3nnc(N)s3)C2=O)cc1`, the inhibition was 62%.

For the molecule `CCn1nc(C)cc1-c1nnc(Sc2ncc([N+](=O)[O-])s2)n1C`, the inhibition was 102%.

On to `COc1cc(/C=C2\SC(=Nc3ccccc3OC)NC2=O)ccc1O`, for which the inhibition was -37%.

Take `O=C(NNC(=O)c1cccnc1SCc1cccc([N+](=O)[O-])c1)c1ccccn1`: the inhibition was found to be 65.1%.

For `CN(C(=O)COC(=O)/C=C/c1cccc([N+](=O)[O-])c1)C1CCS(=O)(=O)C1` (stereo not given), the inhibition turned out to be 47.5%.

As for `O=C(Nc1ccccc1)c1nc[nH]c1C(=O)NCCCCCCNC(=O)c1[nH]cnc1C(=O)Nc1ccccc1`, the inhibition was -14.1%.

For the molecule `CCOc1cccc(/C=N/NC(=S)Nc2cc(S(=O)(=O)N3CCOCC3)ccc2N2CCOCC2)c1O`, the inhibition stood at 70.7%.

For the next assay, the target named is PEG-3 (UniProt Q6IN02). The description is as above. To be noted: CREF/GAPDH counter-screens; HeLa PEG-Prom luciferase reporter, overnight, run 2, dose range 1, at 100 µM (top of the series) unless noted.
Sequence of PEG-3 (Q6IN02 whole entry, looked up): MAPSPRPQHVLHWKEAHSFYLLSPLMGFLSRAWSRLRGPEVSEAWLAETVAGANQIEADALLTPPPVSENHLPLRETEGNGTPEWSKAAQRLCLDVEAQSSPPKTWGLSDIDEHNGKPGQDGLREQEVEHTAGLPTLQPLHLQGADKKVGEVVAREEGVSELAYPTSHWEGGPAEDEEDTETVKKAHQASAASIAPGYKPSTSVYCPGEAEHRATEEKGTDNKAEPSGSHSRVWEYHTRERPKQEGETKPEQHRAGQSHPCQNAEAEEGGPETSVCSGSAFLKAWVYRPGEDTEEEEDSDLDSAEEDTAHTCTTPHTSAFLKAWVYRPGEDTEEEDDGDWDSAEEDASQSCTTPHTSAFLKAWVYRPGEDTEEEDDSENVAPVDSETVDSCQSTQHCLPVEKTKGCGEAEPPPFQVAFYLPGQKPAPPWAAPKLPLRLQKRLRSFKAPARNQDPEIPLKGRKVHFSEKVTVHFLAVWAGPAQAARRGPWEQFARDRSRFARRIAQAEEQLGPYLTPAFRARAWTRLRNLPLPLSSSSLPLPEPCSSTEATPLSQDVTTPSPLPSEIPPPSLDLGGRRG
On to `O=C(N/N=C/c1sc(N2CCOCC2)nc1-c1ccccc1)c1cccc(S(=O)(=O)N2CCCC2)c1`, for which the inhibition stood at 53.5%.

With `Cc1nc(-c2ccc(NC(=O)c3ccco3)cc2)cs1`, the inhibition turned out to be 99.3%.

For `O=C(c1ccco1)N1CCN(C(c2ccccc2Cl)c2nnnn2Cc2cccs2)CC1` (stereo not given), the inhibition amounted to 44.9%.

In the case of `COc1ccc(/C=C2\SC(=S)N(CCCC(=O)NNC(=O)c3ccccc3O)C2=O)cc1`, the inhibition was found to be 81.1%.

As to `Cc1ccc(C(C[N+](=O)[O-])Sc2ccc(N)cc2)cc1` (stereo not given), the inhibition was found to be 101%.

Turning to `O=C(OCC(F)(F)F)c1cccc(COc2ccc3ccccc3c2)c1`, the inhibition turned out to be 92.4%.

As to `O=C(O)c1ccc(N/N=C/c2ccc3c(c2)OCO3)cc1`, the inhibition was 102%.

Take `Cc1cc(C)c2c(N)c(C(=O)Nc3ncc(C)s3)sc2n1`: the inhibition was 98.2%.

Take `Cc1cccc(C)c1NC(=O)c1nc(S(=O)(=O)Cc2ccccc2)ncc1Cl`: the inhibition was found to be 101%.

Turning to `COc1ccc(-n2cc(-c3ccccc3)c3c(N4CCOCC4)ncnc32)cc1`, the inhibition stood at 101%.

As to `CCCCC(=O)NC(c1ccccc1OC)c1ccc2cccnc2c1O` (stereo not given), the inhibition turned out to be 68.4%.

Consider `Cc1cc(N2CCN(C)CC2)ccc1NC(=O)c1c2c(nc3ccccc13)CCN(Cc1ccccc1)C2`, for which the inhibition was determined as 98.9%.

With `Cc1cc(C)c(C)c(S(=O)(=O)N2CCN(C(=O)c3cc(=O)[nH]c4ccccc34)CC2)c1C`, the inhibition was found to be 83.8%.

On to `CCCCCN1C=CC(=C2C(=O)c3ccccc3C2=O)C=C1`, for which the inhibition came out at 99.1%.

Consider `CCCCCCCn1c(=N)n(CC(=O)c2ccco2)c2ccccc21`, for which the inhibition worked out at 100%.

Consider `O=c1oc2ccccc2cc1-c1cn2ccccc2n1`, for which the inhibition came to 94.2%.

For the molecule `O=C(COc1ccc(Cl)cc1Cl)Nc1ccccn1`, the inhibition is 98.4%.

As for `Cc1cc(NC(c2cccnc2)c2ccc3cccnc3c2O)no1` (stereo not given), the inhibition is 74%.

Consider `CS(=O)(=O)c1ccc(-c2sc3ccccc3c2C#CCCO)cc1`, for which the inhibition is 97.9%.

`COc1cccc(-c2sc3ccccc3c2-c2ccc(OCCN(C)C)cc2)c1`: the inhibition was 98.6%.

`CCCSc1ccc2nc(-c3ccccc3)cn2c1`: the inhibition was 98.8%.

With `CC(=O)NC(c1ccc(N(C)C)cc1)c1cc(Cl)c2cccnc2c1O` (stereo not given), the inhibition amounted to 88.8%.

Consider `Cc1ccc(NC(=S)NC(=O)c2ccc(F)cc2)cc1S(=O)(=O)Nc1ccccc1Cl`, for which the inhibition came to 36.1%.

As to `CCCOc1ccc2cc(-c3ccccn3)c(=O)oc2c1`, the inhibition was found to be 94.5%.

For the molecule `CCC(c1ccc(O)c(O)c1)C(CC)c1ccc(O)c(O)c1` (stereo not given), the inhibition worked out at 101%.

`O=[N+]([O-])c1ccc(S(=O)(=O)c2ccccc2)nc1`: the inhibition was determined as 101%.

For `O=C(Nc1ccccc1C(=O)Nc1nnc(C(F)(F)F)s1)c1ccccc1`, the inhibition was 88.8%.

For the molecule `S=C(NN=C(c1ccccc1)c1ccccn1)N(Cc1ccccn1)Cc1ccccn1`, the inhibition stood at 102%.

Consider `O=C(NCCc1ccccc1)c1ccc2c(c1)OCO2`, for which the inhibition is 97.8%.

`CCC(=O)NC(c1cccs1)c1cc(Cl)c2cccnc2c1O` (stereo not given): the inhibition stood at 99.5%.

In the case of `CN[C@H]1C[C@H]2c3[nH]c4ccc(-c5ccc(OC)cc5)cc4c3CCN2C(=O)[C@H]1[C@H](C)O`, the inhibition amounted to 98.8%.

Take `Brc1ccc(N=Nc2ccc3ccccc3n2)cc1`: the inhibition was 94.5%.

With `CN1CCC2(CC1)N=C(c1ccc(F)cc1)C(=S)N2C(=O)c1ccc(C(C)(C)C)cc1`, the inhibition is 99%.

As to `CN(C)c1ccc(/C=C2\SC(=O)N(CCc3nnc(N)s3)C2=O)cc1`, the inhibition is 77.4%.

Consider `CCn1nc(C)cc1-c1nnc(Sc2ncc([N+](=O)[O-])s2)n1C`, for which the inhibition was 101%.

As to `COc1cc(/C=C2\SC(=Nc3ccccc3OC)NC2=O)ccc1O`, the inhibition was 89.3% [run 2, dose range 1, at 25 µM].

`O=C(NNC(=O)c1cccnc1SCc1cccc([N+](=O)[O-])c1)c1ccccn1`: the inhibition is 56.6%.

On to `CN(C(=O)COC(=O)/C=C/c1cccc([N+](=O)[O-])c1)C1CCS(=O)(=O)C1` (stereo not given), for which the inhibition was found to be 44.7%.

`O=C(Nc1ccccc1)c1nc[nH]c1C(=O)NCCCCCCNC(=O)c1[nH]cnc1C(=O)Nc1ccccc1`: the inhibition amounted to 24.2%.

For the molecule `CCOc1cccc(/C=N/NC(=S)Nc2cc(S(=O)(=O)N3CCOCC3)ccc2N2CCOCC2)c1O`, the inhibition was 50.5%.

What is called inhibition is the change of the read-out against control, counted positive when it falls.
